The list is not random: actives were taken first. Their share in the collection is about 1.9%.
MsrA inhibitor: inhibitors of bovine MsrA; inhibition, % at 15.5 µM; hit rate 0.75% among 360,000; purified bovine MsrA, absorbance read-out; in the data active means inhibition above about 4.5%
PLC-beta3 inh: PLC-beta3 (human) inhibition, primary screen; Q01970; Purified PLC-beta3, fluorogenic substrate, fluorescence; inhibition, % at 12.2 µM; hit rate 0.18% among 370,000; AID 720704; in the data active means inhibition above about 11%
bovine MsrA act: bovine methionine sulfoxide reductase A activation | hit rate 0.3% among 360,000 | activation, % at 10.6 µM | AID 602163 | purified bovine MsrA, absorbance read-out; in the data active means activation above about 7.5%
PLCg1 inh: blocks human PLC-gamma1 enzyme activity; inhibition, % at 12.2 µM; purified PLC-gamma1, fluorogenic substrate, fluorescence; hit rate 0.84% among 370,000; P19174
Target sequence (P19174 whole entry, looked up): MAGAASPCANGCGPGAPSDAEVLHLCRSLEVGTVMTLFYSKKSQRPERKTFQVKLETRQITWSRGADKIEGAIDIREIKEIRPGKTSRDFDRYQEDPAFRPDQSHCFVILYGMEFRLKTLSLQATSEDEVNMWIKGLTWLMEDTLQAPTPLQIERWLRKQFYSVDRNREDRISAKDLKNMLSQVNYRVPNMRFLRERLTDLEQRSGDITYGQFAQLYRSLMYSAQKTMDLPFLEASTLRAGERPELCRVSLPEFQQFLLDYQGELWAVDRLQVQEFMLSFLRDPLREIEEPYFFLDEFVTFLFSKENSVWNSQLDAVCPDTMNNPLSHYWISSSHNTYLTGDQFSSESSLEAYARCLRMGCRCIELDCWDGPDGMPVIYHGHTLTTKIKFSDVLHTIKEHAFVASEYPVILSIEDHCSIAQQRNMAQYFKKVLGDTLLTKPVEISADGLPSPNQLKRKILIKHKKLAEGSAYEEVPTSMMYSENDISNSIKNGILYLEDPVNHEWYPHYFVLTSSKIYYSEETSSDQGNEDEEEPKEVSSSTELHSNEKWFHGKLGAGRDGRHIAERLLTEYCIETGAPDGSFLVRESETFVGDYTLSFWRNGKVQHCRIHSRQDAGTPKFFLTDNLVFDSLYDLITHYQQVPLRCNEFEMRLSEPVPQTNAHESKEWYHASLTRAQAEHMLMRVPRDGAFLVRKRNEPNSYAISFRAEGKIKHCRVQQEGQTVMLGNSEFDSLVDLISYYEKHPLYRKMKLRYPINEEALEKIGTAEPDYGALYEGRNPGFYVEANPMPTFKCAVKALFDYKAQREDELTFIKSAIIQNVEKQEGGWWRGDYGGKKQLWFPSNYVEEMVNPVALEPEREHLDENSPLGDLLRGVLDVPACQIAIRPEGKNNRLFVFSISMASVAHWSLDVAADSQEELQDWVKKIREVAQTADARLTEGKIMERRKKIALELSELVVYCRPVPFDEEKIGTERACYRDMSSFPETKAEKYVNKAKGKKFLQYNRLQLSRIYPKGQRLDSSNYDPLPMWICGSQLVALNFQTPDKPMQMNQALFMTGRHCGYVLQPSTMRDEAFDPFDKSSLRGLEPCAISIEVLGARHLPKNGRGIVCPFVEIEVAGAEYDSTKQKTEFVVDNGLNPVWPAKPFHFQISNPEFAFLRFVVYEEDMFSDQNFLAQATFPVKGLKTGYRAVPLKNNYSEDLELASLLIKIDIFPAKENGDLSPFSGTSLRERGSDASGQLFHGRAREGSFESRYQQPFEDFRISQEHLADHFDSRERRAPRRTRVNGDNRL
PLCg1 ctr: counter-screen for PLC-beta3 inhibitors: inhibitors of human PLC-gamma1; inhibition, % at 12.3 µM; purified PLC-gamma1, fluorogenic substrate, fluorescence; shares compounds with PLCg1 inh; hit rate 3.1% among 3,300; AID 743258
PLCb3 confirm: human PLC-beta3 inhibition, confirmation; purified PLC-beta3, fluorogenic substrate fluorescence; inhibition, % at 12.3 µM; hit rate 1% among 3,300; shares compounds with PLCg1 inh; AID 743261; in the data active means inhibition above about 11%
Large screens that a line does not name were inactive (follow-up assays come after a bar, where shown). Unless noted, no stated cut-off is given here; in the data, active means inhibition above about 9.5%; inactive means the rest.

O=C(CS(=O)c1ccc(F)cc1)Nc1ccccc1Cl (stereo unspecified)	PLCg1 inh 10.0 | PLCg1 ctr inactive | PLCb3 confirm inactive
COc1cccc(N2CCN(S(=O)(=O)c3ccc4c(c3)oc(=O)n4C)CC2)c1	PLCg1 inh 11 | PLCg1 ctr inactive | PLCb3 confirm inactive
COc1ccc(CCN2CC(=O)NC(=O)C2)cc1OC	none
Cc1ccc(-n2ncc(C(=O)Nc3ccc(Cl)cc3)c2C2CCNCC2)cc1C	PLCg1 inh 9.6 | PLCg1 ctr inactive | PLCb3 confirm inactive
O=C(CCNc1n[nH]c(=O)[nH]c1=O)N/N=C/c1ccccc1Br	none
Oc1ccc(C[C@@H]2CNCCN2CCCCC2CCCCC2)cc1	PLC-beta3 inh 14 | PLCg1 ctr inactive | PLCb3 confirm inactive
CCCCCCCCN1C(=O)[C@@H](CC(=O)NCCC(C)C)C[C@@]2(C(=O)OC)C1=C[C@H](C(C)C)O[C@@H]2C1CC1	none (no result: MsrA inhibitor, bovine MsrA act)
COc1ccc(S(=O)(=O)N2CCN(c3ccccc3)CC2)cc1OC	none
CC1=C(C(=O)OC(C)C)C(c2cccc([N+](=O)[O-])c2)n2c(cc(=O)[nH]c2=S)N1 (stereo unspecified)	PLCg1 inh 9.7 | PLCg1 ctr inactive | PLCb3 confirm inactive
CCC1CCCCN1CCCNC(=O)c1cn(C)c2ccc(S(=O)(=O)N3CCOCC3)cc2c1=O (stereo unspecified)	none
O=C(NCC1CCN(C(=O)C(=O)c2cc3ccccc3o2)CC1)c1cccnc1	none (no result: bovine MsrA act)
O=C1CCC(=O)N1c1ccc(CSc2nc3ccccc3[nH]2)cc1	PLCg1 inh 11 | PLCg1 ctr inactive | PLCb3 confirm inactive
Clc1ccc(CSc2nnc(NC3=NCCCCC3)s2)cc1	PLC-beta3 inh 11 | PLCg1 ctr inactive | PLCb3 confirm inactive
COC(=O)[C@H](Cc1ccccc1)N1C[C@@H](N2CCC[C@H]2C)CS1(=O)=O	none (no result: bovine MsrA act)
O=C(O)/C=C/C(=O)NCCc1ccccc1	PLCg1 inh 10 | PLCg1 ctr inactive | PLCb3 confirm inactive
COC1OC2COC(c3ccccc3)OC2C(NC(C)=O)C1OC(C)=O (stereo unspecified)	PLC-beta3 inh 14, PLCg1 inh 10 | PLCg1 ctr inactive | PLCb3 confirm inactive
Cc1ccc(NC=C(S(=O)(=O)c2ccccc2)S(=O)(=O)c2ccccc2)c(C)c1	PLCg1 inh 13 | PLCg1 ctr inactive | PLCb3 confirm inactive
CC(C)(C)OC(=O)NCc1ccc(CNC(=O)c2[nH]cnc2C(=O)N[C@@H](Cc2ccccc2)C(=O)OC(C)(C)C)cc1	PLCg1 inh 9.5 | PLCg1 ctr inactive | PLCb3 confirm inactive
CC12CCC3c4ccc(OCCCO)c([N+](=O)[O-])c4CCC3C1CCC2=O (stereo unspecified)	none (no result: bovine MsrA act)
COc1ccc(CN2C[C@@]3(O)CC[C@@H](O)[C@@H](OC)[C@@H]3[C@@](C)(O)[C@@H]2CC=C(C)C)cc1	none (no result: bovine MsrA act)
Cc1ccc(Cn2cc(CN(C)S(=O)(=O)c3ccccc3Br)nn2)cc1	none (no result: MsrA inhibitor, bovine MsrA act)
O=C(NCc1ccccc1)[C@H]1CCCN1C(=O)[C@H]1CCCN1C(=O)N1CCCCC1	none (no result: bovine MsrA act)
Cc1ccc(Oc2cccc3c2S(=O)(=O)N([C@H](C)c2ccccc2)C[C@@H](COCc2ccccc2)O3)cc1	none (no result: bovine MsrA act)
O=C(Nc1ccc(S(=O)(=O)N2CCCC2)cc1)c1ccccc1	none
CC(C)(C)OC(=O)NCCCC[C@H](NC(=O)c1[nH]cnc1C(=O)N[C@@H](Cc1ccccc1)C(=O)OCc1ccccc1)C(=O)OC(C)(C)C	PLCg1 inh 10.0 | PLCg1 ctr inactive | PLCb3 confirm inactive
CN(Cc1ccccc1F)C(=O)CCCNC(=O)c1ccc(Cl)cc1	PLCg1 inh 11 | PLCg1 ctr inactive | PLCb3 confirm inactive
CN(C)S(=O)(=O)c1ccc(NC(=O)COC(=O)CC2CC3CCC2C3)cc1 (stereo unspecified)	PLCg1 inh 9.8 | PLCg1 ctr inactive | PLCb3 confirm inactive
CC1(C)Oc2ccc3ccc(=O)oc3c2/C(=C/Nc2ccc(O)cc2)C1=O	none
COc1cccc(-c2ccccc2C2=CC(=O)CC(C)(C)C2=O)c1	none
Cc1ccc2cc(CCNC(=O)c3cccc([N+](=O)[O-])c3)c(=O)[nH]c2c1C	PLCg1 inh 10 | PLCg1 ctr inactive | PLCb3 confirm inactive
Cc1ccc(CN2CCN(/N=C/c3ccc(C(F)(F)F)cc3)CC2)cc1	PLCg1 inh 10 | PLCg1 ctr inactive | PLCb3 confirm inactive
C#Cc1cccc(Nc2nc(NC(C)C)nc3ccsc23)c1	none
C[C@@H]1CN([C@@H](C)CO)C(=O)CCCn2nncc2CO[C@@H]1CN(C)C(=O)C1CC1	none (no result: bovine MsrA act)
CC(OC(=O)c1ccc2c(c1)OCO2)C(=O)NC1CCCCC1 (stereo unspecified)	PLCg1 inh 11 | PLCg1 ctr inactive | PLCb3 confirm inactive
CN(CC1COc2ccccc2O1)C(=O)c1ccc(N(C)C)cc1 (stereo unspecified)	none
Brc1ccc(-c2nc3ccccc3s2)s1	none
